# Measured values as given in PubChem BioAssay (NCATS).
# Results filed as inconclusive are left out. The source made the active and inactive calls. Calls follow the shape of the dose curve; as a rule, active = well fitted inhibition curve with a large enough effect; inconclusive = small, poorly fitted or top-dose-only effect; inactive = flat fitted curve, though single readings scatter.
# Target: Calcium and integrin-binding protein 1 (Homo sapiens) (UniProt Q99828)
# Test: Primary qHTS for Identification of Calcium Integrin Binding Protein 1 (CIB1) Competitor (AID 1508620); also: top concentration of the series differs between compounds
# Settings: CIB1-GST / FITC-alphaIIb peptide fluorescence polarization; series mostly up to 57.7 µM; activity change, negative = inhibition: at the top concentration
# In short: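 Fluorescence polarization competition: GST-tagged CIB1 (1 uM final) preincubated with compound 15 min at room temperature, then FITC-labelled alphaIIb peptide (100 nM final) added. After 15 min at room temperature, polarization read at Ex 480/Em 540.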
# % is scaled to controls: 0 for no effect and ±100 for the full control effect.
# Calcium and integrin-binding protein 1 (Homo sapiens), sequence (Q99828 whole entry, looked up): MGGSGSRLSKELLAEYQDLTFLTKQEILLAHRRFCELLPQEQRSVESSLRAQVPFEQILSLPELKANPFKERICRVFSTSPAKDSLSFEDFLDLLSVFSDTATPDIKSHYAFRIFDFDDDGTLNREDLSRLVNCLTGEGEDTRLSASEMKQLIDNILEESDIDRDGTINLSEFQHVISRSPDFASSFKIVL
SMILES,"activity change, negative = inhibition",Potency
CC(/C=C/C1(O)C(C)CC(O)CC1(C)C)OC1OC(CO)C(O)C(O)C1O (stereo unspecified),-5.87% (inactive),–
CC(CO[C@@H]1O[C@H](COC(=O)/C=C/c2ccc(O)c(O)c2)[C@@H](O)[C@H](O)[C@H]1O)C1(O)COC(=O)C1 (stereo partly specified),1.36% (inactive),–
COC(=O)[C@H](CC1C=NC=N1)NCC12CC3CC(CC(C3)C1)C2 (stereo partly specified),-0.602% [at 114 µM] (inactive),–
O=C(/C=C/c1ccc(O)cc1)OC[C@]12O[C@H]1[C@@H](O)[C@@H]1C=CO[C@@H](O[C@@H]3O[C@H](CO)[C@@H](O)[C@H](O)[C@H]3O)[C@@H]12,1.29% (inactive),–
CC(=O)OCC(=O)O[C@@H]1[C@H]2[C@@H](OC(=O)c3ccccc3)[C@@H](C)C[C@]2(O)[C@H](OC(C)=O)C2(C)[C@H]3CC(C)(C)C(=O)[C@@H]3CC1(OC(C)=O)[C@@H]2OC(C)=O (stereo partly specified),-3.47% [at 30.2 µM] (inactive),–
Cc1nn(C)c(COc2ccc(N3CCN(S(=O)(=O)N(C)C)CC3)cc2)c1-c1cccc2c(CCCOc3cccc4ccccc34)c(C(=O)O)n(CCN3CCOCC3)c12,–,inactive
COc1c(C(CC(C)C)OC(C)=O)ccc(Oc2c(O)cc(C)cc2/C=C/C(C)=O)c1C(=O)O (stereo unspecified),-18.5% (inactive),–
OC[C@H]1O[C@@H](Oc2cc(O)cc(/C=C/c3ccc(O)cc3)c2)[C@H](O)[C@@H](O)[C@@H]1O,2.33% [at 114 µM] (inactive),–
OC1COC(OCC2OC(OCCc3ccccc3)C(O)C(O)C2O)C(O)C1O (stereo unspecified),1.11% (inactive),–
CCC[C@@H]1C[C@@H](C(=O)N[C@H](C(C)Cl)[C@H]2O[C@H](SC)[C@H](O)[C@@H](O)[C@H]2O)N(C)C1 (stereo partly specified),0.966% [at 114 µM] (inactive),–
CCN[C@@H]1C[C@H](N)[C@@H](O[C@H]2OC(CN)=CC[C@H]2N)[C@H](O)[C@H]1O[C@H]1OC[C@](C)(O)[C@H](NC)[C@H]1O,–,inactive
